Experimental findings from PubChem BioAssay AID652067 (The Scripps Research Institute Molecular Screening Center, 2013) are described below.

SMILES strings stand for the structures. Screen size: about 370,000 compounds; about 5,400 (1.5%) were called active. Many of the other results were omitted from the sample, so actives are more common in it than they were. Unmarked numbers belong to inactive results.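 How the source made its calls: active means activation above the mean of all tested compounds plus 3 SD (cut at about 5.5% in these data); inactive means the rest.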

The subject of the experiment is DAF-12 nuclear receptor (Haemonchus contortus). Put plainly: hcDAF-12 driven luciferase reporter activation – cell-based, luminescence, HEK293, lit1-tk-luc reporter, primary screen (AID 652067).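 Further: 100% = response to 3 µM Δ7-dafachronic acid high control.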 The following applies: HEK293 hcDAF-12 lit1-tk-luc reporter, at 6.8 µM, active compounds read high, 0% DMSO, 100% Δ7-dafachronic acid. (In general: Reporter assays use an easily measured gene product as a stand-in for the process of interest.)
As for `O=C(Nc1ccccc1)N1CCN(Cc2nc3ccccc3c(=O)[nH]2)CC1`, the activation is 0.3%.
With `O=C(NC1CCC1)c1ccc(C#CC2CC2)cn1`, the activation is 1.58%.
For `COc1cccc(C(=O)Nc2cc3c(cc2Br)OCCCO3)c1` the value was 3.75%; for `COc1ccc(-c2cc(-c3nnc(SCc4ccc([N+](=O)[O-])cc4)n3N)[nH]n2)cc1`, -4.71%; for `Clc1ccc(-c2cc(-c3ccccn3)on2)c(Cl)c1`, 12.3% (active).
The figure for `COc1ccc(N2CCN(CCNS(=O)(=O)c3ccc(C(C)(C)C)cc3)CC2)cc1` is -4.56%; for `Nn1c(SCC(=O)Nc2ccc(S(N)(=O)=O)cc2)nnc1-c1n[nH]c2c1CCC2` it is -1.75%.
Turning to `COC(=O)C[C@H]1CC[C@H]2[C@H](COc3ccc(NC(=O)C4CC4)cc3C(=O)N2C)O1`, the activation was 0.16%.
`CC1(C)OC(=O)C2=C(CC(CCc3ccccc3)OC2c2ccc(Cl)cc2)O1` (stereo not given): the activation was -1.84%.
In the case of `CCc1c(C)nc(SCC(=O)NC2CCCC2)[nH]c1=O`, the activation was -0.17%.
In the case of `Cc1ccccc1C(=O)N[C@H](C(=O)N1CCC[C@H]1C(=O)NCc1ccccc1)C(C)C`, the activation was 6.82% (active).
`O=C(NCC(=O)N1CCN(c2ccccc2O)CC1)c1ccc2ccccc2c1`: the activation is 6.1% (active).
Regarding `COc1cc(CN2CC(C)CC(C)C2)cc([N+](=O)[O-])c1O` (stereo not given), the activation is -3.15%.
As for `COCCCNc1nc2ccccc2nc1NS(=O)(=O)c1ccc(F)cc1`, the activation is 4.77%.
For `CN(C(=O)CSc1nnc(Nc2ccccc2)s1)C1CCS(=O)(=O)C1` (stereo not given) the value was -0.76%; for `O=C(NC1CCCC1)c1cc(-c2ccccc2)on1`, 4.69%.
As for `Cc1nc(N=C(N)N)nc2c(C)cccc12`, the activation was 5.96% (active).
On to `CC(=O)c1ccc(NC(=O)CSC(=S)N2CCCC2)cc1`, for which the activation was 4.8%.
For `COc1ccc(C=C(C#N)C#N)c(CSc2ccccn2)c1`, the activation is -0.83%.
As for `CC(CCN1CCC(C(O)(c2ccccc2)c2ccccc2)CC1)Oc1ccc(Cl)cc1` (stereo not given), the activation is 4.67%.
In the case of `O=C(O)c1cccc(NC(=S)N/N=C/c2c[nH]c3ccccc23)c1`, the activation was 5.99% (active).
For `O=C(CN1C(=O)NC2(CCc3ccccc32)C1=O)NC1CCCCC1` (stereo not given) the value was 2.74%; for `COc1ccc(C2COC(=O)C2=N)c(NC(=O)c2ccccc2)c1` (stereo not given), 8.16% (active); for `COP(=O)(O)CNC(=O)OCc1ccccc1`, -1.19%.
On to `CCOC(=O)c1ccccc1NC(=O)c1c(N)n(C)c(=O)[nH]c1=O`, for which the activation was -0.79%.
Consider `C=CCN1C(=O)[C@H](CC(=O)NCCCN2CCCC2=O)[C@@]2(C(=O)OCC)CCCC=C12`, for which the activation is -0.18%.
The figure for `O=S1(=O)c2ccc(Br)cc2OC[C@H](Cc2ccccc2)N1Cc1cn(Cc2ccccc2)nn1` is -0.79%; for `Brc1ccc2nc(N3CCCC3)sc2c1` it is 9.08% (active).
Consider `C/C(=N\NC(=O)OC(C)(C)C)c1ccc[nH]1`, for which the activation is 1.29%.
For the molecule `CN(CC(=O)Nc1ccc(Cl)cc1)CC(=O)Nc1cccc2ccccc12`, the activation was -0.93%.
For `COc1ccc(C2CC(c3cccs3)=NN2C(=O)CSc2nnc(N)s2)cc1OC` (stereo not given) the value was -1.14%; for `CC(C)(C)OC(=O)N/N=C/c1ccc(C(=O)O)cc1`, 7.41% (active); for `O=S1(=O)c2c(cccc2N2CC[C@H](O)C2)O[C@@H]2CCN1C2`, -1.21%.
As for `COc1cccc(CNC(=O)[C@H]2CCCN2C(=O)[C@H]2CCCN2C(=O)c2cc(F)cc(F)c2)c1`, the activation is -1.64%.
Consider `COc1cccc(N(C)C(=O)[C@@H](C)[C@@H](O)c2ccc3ccccc3c2)c1`, for which the activation is -0.46%.
For `Cc1ccc(NC(=O)Cc2cccc(F)c2)c(S(=O)(=O)N2CCOCC2)c1` the value was -1.13%; for `O=C(NC(=O)c1ccccc1)Nc1ccccc1O`, 12.2% (active); for `CCCn1cc(SCC(N)=O)c2ccccc21`, 2.17%.
As to `CN(C)[C@H]1CCN(c2cccc3c2S(=O)(=O)N2CC[C@H](C2)O3)C1`, the activation was 1.72%.
For `c1ccc(-c2c[nH]c(-c3ccccc3)c2)cc1`, the activation was 2.47%.
As for `CCOC(=O)c1cc2n(c1N)-c1ccccc1C2=O`, the activation is 6.53% (active).
Consider `CC(=O)Nc1cccc(C(=O)OCC(=O)NCc2cc(C)c(O)c(C)c2)c1`, for which the activation is 1.87%.
As to `Cc1cnc(NC(=O)c2ccccn2)s1`, the activation was 5.94% (active).
For `CCCOc1ccc(Oc2c(Cl)cnn(Cc3cccc4ccccc34)c2=O)cc1` the value was 0.08%; for `Cc1c(Cl)cccc1NC(=O)Nc1ccc(C(=O)N2CCCC2)cc1`, -1.91%; for `Clc1cccc(-c2nc3nc4ccccc4nc3n2Cc2ccco2)c1`, 7.47% (active).
The figure for `COC(=O)[C@]12C[C@H](CC(=O)N3CCOCC3)C(=O)N(Cc3ccc(Cl)cc3Cl)C1=C[C@H](COCc1ccccc1)O[C@@H]2C` is -3.03%.
With `O=C(COc1ccccc1Cl)Nc1ccc(C(=O)c2ccc(C(=O)O)cc2)cc1`, the activation is -0.48%.
The figure for `Oc1cccc2ccc(/C=C/c3ccc(Br)s3)nc12` is 10.2% (active); for `CCOC(=O)[C@]12CCCCC/C=C\1N(Cc1ccc(OC)cc1)C(=O)[C@H]2CC(=O)NCCCN1CCCC1=O` it is -0.09%; for `Cc1ccc(NC(=O)c2cc([N+](=O)[O-])ccc2Cl)c(O)c1` it is 6.38% (active).
Take `c1ccc(-n2ncc3c(N4CCCC4)ncnc32)cc1`: the activation is 6.43% (active).
The figure for `CCc1nc(N2CCN(C(C)=O)CC2)c2c3c(sc2n1)CCCC3` is 0.85%; for `O=C(COC(=O)CCc1nc2ccccc2c(=O)[nH]1)Nc1ccc(N2CCOCC2)cc1` it is -1.31%.
For `COC(=O)c1cccc(Cn2ccc3ccc(-c4ccc5ccn(C(=O)C6CCCCC6)c5c4)cc32)c1` the value was 2.46%.
The figure for `O=C(Nc1ccccc1)Nc1nc2ccccc2s1` is 15.3% (active); for `CCn1c(NC(=O)c2nn(C)cc2Br)nc2ccccc21` it is -2.93%; for `C[C@@H](NC(=O)c1ccccc1OCC(=O)Nc1ccc(I)cc1)C(=O)N(C)Cc1ccccc1` it is -0.3%.
Consider `O=C(Nn1c(-c2ccc(Cl)cc2)nc2ccccc2c1=O)c1cccnc1Cl`, for which the activation was 0.57%.
For `Cc1oc(CC(C)C)c(CN2CCCC2)c1C(=O)O` the value was -1.65%.
`Cc1cnc(NC(=O)Cn2cnc3c2c(=O)n(C)c(=O)n3C)s1`: the activation was -1.32%.
As for `Cc1cccc(C)c1NC(=O)C(c1ccc(C(F)(F)F)cc1)n1c(=O)c(-c2ccco2)nc2ccccc21` (stereo not given), the activation was 0.34%.
Take `O=C(c1ccco1)N1CCN(C(=O)c2cc(-c3ccccc3F)no2)CC1`: the activation was 0.36%.
Take `COc1ccc(C(=O)OCCN(C)C2CN(Cc3cn(Cc4cccc(C)c4)nn3)S(=O)(=O)C2)cc1OC` (stereo not given): the activation was -2.89%.
As to `COc1cc(/C=C(\C#N)C(=O)Nc2ccc3ccccc3c2)c([N+](=O)[O-])cc1OC`, the activation is 5.84% (active).
Take `COc1ccccc1OCC(=O)OCc1cc(-c2ccco2)on1`: the activation is -2.08%.
Turning to `CC[C@H](C)[C@H]1CNC(=O)C(=O)N1CC1CCN(CCc2ccc(OC)c(OC)c2)CC1`, the activation is -1.29%.
On to `CN(C)c1ccc(NC(=O)NC2CCCCN(Cc3ccc(Cl)cc3)C2=O)cc1` (stereo not given), for which the activation was -0.06%.
Turning to `Cc1nc2ccc(S(=O)(=O)NCC(=O)O)cc2s1`, the activation was -0.41%.
As for `O=C(Nc1ccccc1)Nc1nnc(COc2ccccc2F)s1`, the activation is -0.12%.
As to `O=C(COC(=O)/C=C/c1ccc(Cl)cc1)NC1CCS(=O)(=O)C1` (stereo not given), the activation is -0.16%.
The figure for `O=S(=O)(NC(=S)Nc1ccccc1)c1ccc(F)cc1` is 2.29%; for `Cc1ccc(Cn2cc(CN3[C@@H](C)COc4cc(Br)ccc4S3(=O)=O)nn2)cc1` it is -3.6%; for `CC(NC(=O)COC(=O)c1ccc2ccccc2n1)c1ccccc1` (stereo not given) it is 2.13%.
`COc1ccc(C2Nc3ccccc3C(=O)N2Cc2cccs2)cc1COc1c(C)cccc1C` (stereo not given): the activation is -0.71%.
As to `Cc1cccc(C)c1NC(=O)COC(=O)c1c(C)nn(-c2ccccc2)c1C`, the activation was -1.2%.
With `CCOC(=O)c1cnn(Cc2ccccc2Cl)c1N`, the activation was 1.1%.
As to `CCSC1(SCC)N=C(N)C2(C#N)C(c3ccccc3)NC(C)=CC12C#N` (stereo not given), the activation was -0.75%.
Take `COC(=O)C1=C(C)N(Cc2cccc(C(F)(F)F)c2)C(=NCc2cccc(C(F)(F)F)c2)NC1c1ccccc1C(F)(F)F` (stereo not given): the activation was -2.22%.
As to `O=C(O)Cn1c(Cc2ccccc2)nc2ccccc21`, the activation is 0.35%.
Regarding `O=C1CC[C@@H](COc2ccc3[nH]cc(-c4ccccc4)c3c2-c2ccccc2)N1`, the activation was -1.8%.
On to `O=C(Nc1cccnc1Cl)c1cc(-c2ccccc2O)on1`, for which the activation is 6.07% (active).
As for `COc1cccc(/C=C2\CC3(OC(C)=O)CCCN2C3)c1` (stereo not given), the activation is -1.14%.
With `COc1ccc(-c2ccccc2C2Cc3nnccc3CN2C(=O)Nc2ccccc2)cc1` (stereo not given), the activation was -1.19%.
`COc1ccc(C(C)(NC(C)=O)c2nc(-c3ccc(S(C)(=O)=O)cc3)cs2)cc1` (stereo not given): the activation is -1.14%.
Turning to `O=C(CSc1nc2c(c(=O)[nH]1)CCCC2)N1CCCCC1`, the activation was 0.61%.
`O=C(NCCCN1CCOCC1)c1cc(-c2ccccc2F)no1`: the activation was -0.99%.
As for `Cc1[nH]nc2c1C(c1ccc(Br)cc1)NC2=O` (stereo not given), the activation was 1.05%.
For the molecule `O=C(CN1C(=O)c2ccccc2S1(=O)=O)N1CCc2ccccc21`, the activation is -5.07%.
Take `CCCOC(=O)Cc1c(O)c2ccccc2[nH]c1=O`: the activation was 0.81%.
